Our source for the growth inhibition values is PubChem BioAssay (NCI).

The panel holds about 79,000 compounds, 15% with a hit somewhere; the sample as a whole holds those more often. Active and inactive are the calls of the source. No stated cut-off is given here; in the data, active means growth inhibition above about 70%; inactive means the rest.

One assay can be described thus: NCI Yeast Anticancer Drug Screen. Data for the rad50EPP+ strain (AID 151).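 Further: 0% = growth of vehicle-treated control cultures.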 The note with it: S. cerevisiae rad50 mutant strain, at 1.2 µM, stronger effect = higher value. In a few lines: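 Measured: growth inhibition of rad50EPP+ yeast. Reference: vehicle-treated controls. Screen uses strains with defined genetic alterations in DNA damage repair or cell cycle control.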
Take `CCCc1cc(C(=O)OCC)cc(CCC)c1O`: the growth inhibition is -2% (inactive).

As for `CC(C)[N+]([O-])(CCCNc1c2ccccc2nc2cccc([N+](=O)[O-])c12)C(C)C`, the growth inhibition was 6% (inactive).

With `COc1cc2c3c(cccc3c1)C(=O)N(CCN(C)C)C2=O`, the growth inhibition was -23% (inactive).

On to `NC(=O)NN=C(CS)CS`, for which the growth inhibition is -2% (inactive).

In the case of `Cc1ccc(NC(=O)/C(Cl)=C(\Cl)C(=O)O)cc1C`, the growth inhibition is 6% (inactive).

Turning to `CCN(CC)CC[n+]1ccc2c(C)c3[nH]c4ccc(O)cc4c3c(C)c2c1`, the growth inhibition was 4% (inactive).

Take `CC(CC(C)(C)[N+](C)(C)C)[N+](C)(C)C` (stereo not drawn): the growth inhibition is -1% (inactive).

Take `COc1ccc(OC)c2cc3ccccc3cc12`: the growth inhibition was -13% (inactive).

In the case of `Nc1ncncc1C(C1=C(O)COC1=O)C1=C(O)COC1=O`, the growth inhibition is 6% (inactive).

Regarding `CSC1=NNC(SC)=NN1`, the growth inhibition was -4% (inactive).

Turning to `Cc1c(Cl)ccc2c1S(=O)(=O)c1cccc(Cl)c1-2`, the growth inhibition was -12% (inactive).

For the molecule `[O-][n+]1c2ccc(O)cc2nc2ccc(Cl)cc21`, the growth inhibition is 5% (inactive).

On to `COc1ccc2ccc3ccccc3c2c1C=O`, for which the growth inhibition is 0% (inactive).

Regarding `Nc1ccc2c(c1)C(=O)c1cccc(N)c1C2=O`, the growth inhibition is 9% (inactive).

As to `O=C(c1ccc(Cl)cc1Cl)C(Cl)Cl`, the growth inhibition is 40% (inactive).

In the case of `COc1cc(C(=O)/C=C/c2ccccc2O)ccc1O`, the growth inhibition is 11% (inactive).

`O=Cc1cccc2ccc3ccccc3c12`: the growth inhibition was 5% (inactive).

For `O=C(Nc1ccc(Cl)cc1)OCC#CCCl`, the growth inhibition is 76% (active).

As for `Cn1ccnc1Oc1ccc(Cl)cc1`, the growth inhibition is -5% (inactive).

As to `c1ccc2c(c1)C(=NCCCN1CCCCCC1)c1cccn1-2`, the growth inhibition is -3% (inactive).

Regarding `C/C(=N\O)C1CC2C=C(C#N)C1N(Cc1ccccc1)C2` (stereo not drawn), the growth inhibition was 2% (inactive).

`O=[N+]([O-])C(=C(Sc1ccccc1)Sc1ccccc1)C(Cl)=C(Cl)Cl`: the growth inhibition was 9% (inactive).

For the molecule `CCCCCCCCCC/C=C\C(=O)O`, the growth inhibition was 0% (inactive).

Regarding `COc1ccc(N=C2C(=O)Nc3ccc(Br)cc32)cc1`, the growth inhibition was -9% (inactive).

For the molecule `COc1ccccc1C(=O)OCC1CCCN2CCCCC12` (stereo not drawn), the growth inhibition was 4% (inactive).

Regarding `CC(C)(Br)C(=O)/C=C/c1ccc(Cl)c(Cl)c1`, the growth inhibition was 4% (inactive).

With `Nc1ccccc1CC(O)C(=O)O` (stereo not drawn), the growth inhibition is -2% (inactive).

Consider `CC(=O)N/N=C/C(C)(C)C(C)(C)/C=N/NC(C)=O`, for which the growth inhibition is -3% (inactive).

With `CN(C)c1nc2sc3c(c2c(=O)o1)CCCC3`, the growth inhibition is 13% (inactive).

With `CC(C)OC(=O)Oc1ccccc1OC(=O)OC(C)C`, the growth inhibition was -1% (inactive).

In the case of `Cc1ccc(N)c(S)c1`, the growth inhibition is -49% (inactive).

With `O=C(O)c1ccccc1NC(=S)c1ccccc1`, the growth inhibition is 13% (inactive).

As for `COC(=O)c1ccc(NCC2=CC(=O)C=CC2=O)cc1O`, the growth inhibition was 17% (inactive).

Turning to `NC(N)=N/N=C\c1c2ccccc2cc2ccccc12`, the growth inhibition was -28% (inactive).

Turning to `COC(=O)CSSCc1ccc([N+](=O)[O-])cc1`, the growth inhibition was -2% (inactive).

On to `CCS(=O)(=O)c1ccc(/C=C/C=N/NC(=S)NCC(C)C)cc1`, for which the growth inhibition was 3% (inactive).

As for `N#CC(C(=O)Nc1ccccc1)C1=C(Cl)C(=O)c2ccccc2C1=O` (stereo not drawn), the growth inhibition is 13% (inactive).

As to `C[C@H](CCC(=O)NN)[C@H]1CC[C@H]2[C@@H]3CC[C@@H]4C[C@H](O)CC[C@]4(C)[C@H]3CC[C@]12C`, the growth inhibition was 0% (inactive).

For `CC[n+]1ccc2c(C)c3[nH]c4ccc(O)cc4c3c(C)c2c1`, the growth inhibition is 16% (inactive).

Staying with this assay, now noted: S. cerevisiae rad50 mutant strain, at 3.7 µM, stronger effect = higher value.
As for `CCCc1cc(C(=O)OCC)cc(CCC)c1O`, the growth inhibition was 3% (inactive).

Consider `CC(C)[N+]([O-])(CCCNc1c2ccccc2nc2cccc([N+](=O)[O-])c12)C(C)C`, for which the growth inhibition was 26% (inactive).

Turning to `COc1cc2c3c(cccc3c1)C(=O)N(CCN(C)C)C2=O`, the growth inhibition was 1% (inactive).

Take `NC(=O)NN=C(CS)CS`: the growth inhibition was -1% (inactive).

In the case of `Cc1ccc(NC(=O)/C(Cl)=C(\Cl)C(=O)O)cc1C`, the growth inhibition is 16% (inactive).

With `CCN(CC)CC[n+]1ccc2c(C)c3[nH]c4ccc(O)cc4c3c(C)c2c1`, the growth inhibition is 16% (inactive).

As for `CC(CC(C)(C)[N+](C)(C)C)[N+](C)(C)C` (stereo not drawn), the growth inhibition is 1% (inactive).

With `COc1ccc(OC)c2cc3ccccc3cc12`, the growth inhibition was 7% (inactive).

As for `Nc1ncncc1C(C1=C(O)COC1=O)C1=C(O)COC1=O`, the growth inhibition was 10% (inactive).

For the molecule `CSC1=NNC(SC)=NN1`, the growth inhibition was -9% (inactive).

As for `Cc1c(Cl)ccc2c1S(=O)(=O)c1cccc(Cl)c1-2`, the growth inhibition was 12% (inactive).

For the molecule `[O-][n+]1c2ccc(O)cc2nc2ccc(Cl)cc21`, the growth inhibition was 16% (inactive).

On to `COc1ccc2ccc3ccccc3c2c1C=O`, for which the growth inhibition was 2% (inactive).

On to `Nc1ccc2c(c1)C(=O)c1cccc(N)c1C2=O`, for which the growth inhibition is 50% (inactive).

Take `O=C(c1ccc(Cl)cc1Cl)C(Cl)Cl`: the growth inhibition was 53% (inactive).

For `COc1cc(C(=O)/C=C/c2ccccc2O)ccc1O`, the growth inhibition was 89% (active).

Turning to `O=Cc1cccc2ccc3ccccc3c12`, the growth inhibition is 15% (inactive).

Consider `O=C(Nc1ccc(Cl)cc1)OCC#CCCl`, for which the growth inhibition is 92% (active).

For `Cn1ccnc1Oc1ccc(Cl)cc1`, the growth inhibition was -22% (inactive).

As for `c1ccc2c(c1)C(=NCCCN1CCCCCC1)c1cccn1-2`, the growth inhibition was -4% (inactive).

As to `C/C(=N\O)C1CC2C=C(C#N)C1N(Cc1ccccc1)C2` (stereo not drawn), the growth inhibition was 2% (inactive).

For the molecule `O=[N+]([O-])C(=C(Sc1ccccc1)Sc1ccccc1)C(Cl)=C(Cl)Cl`, the growth inhibition was 20% (inactive).

As for `CCCCCCCCCC/C=C\C(=O)O`, the growth inhibition is -1% (inactive).

Consider `COc1ccc(N=C2C(=O)Nc3ccc(Br)cc32)cc1`, for which the growth inhibition is 1% (inactive).

As to `COc1ccccc1C(=O)OCC1CCCN2CCCCC12` (stereo not drawn), the growth inhibition was -3% (inactive).

As to `CC(C)(Br)C(=O)/C=C/c1ccc(Cl)c(Cl)c1`, the growth inhibition was 3% (inactive).

Consider `Nc1ccccc1CC(O)C(=O)O` (stereo not drawn), for which the growth inhibition is 1% (inactive).

Consider `CC(=O)N/N=C/C(C)(C)C(C)(C)/C=N/NC(C)=O`, for which the growth inhibition was 11% (inactive).

As to `CN(C)c1nc2sc3c(c2c(=O)o1)CCCC3`, the growth inhibition is 14% (inactive).

`CC(C)OC(=O)Oc1ccccc1OC(=O)OC(C)C`: the growth inhibition was 2% (inactive).

Turning to `Cc1ccc(N)c(S)c1`, the growth inhibition is -39% (inactive).

Consider `O=C(O)c1ccccc1NC(=S)c1ccccc1`, for which the growth inhibition is 14% (inactive).

`COC(=O)c1ccc(NCC2=CC(=O)C=CC2=O)cc1O`: the growth inhibition was 63% (inactive).

With `NC(N)=N/N=C\c1c2ccccc2cc2ccccc12`, the growth inhibition is -20% (inactive).

On to `COC(=O)CSSCc1ccc([N+](=O)[O-])cc1`, for which the growth inhibition is 13% (inactive).

As to `CCS(=O)(=O)c1ccc(/C=C/C=N/NC(=S)NCC(C)C)cc1`, the growth inhibition was 5% (inactive).

`N#CC(C(=O)Nc1ccccc1)C1=C(Cl)C(=O)c2ccccc2C1=O` (stereo not drawn): the growth inhibition is 43% (inactive).

Consider `C[C@H](CCC(=O)NN)[C@H]1CC[C@H]2[C@@H]3CC[C@@H]4C[C@H](O)CC[C@]4(C)[C@H]3CC[C@]12C`, for which the growth inhibition was 4% (inactive).

Consider `CC[n+]1ccc2c(C)c3[nH]c4ccc(O)cc4c3c(C)c2c1`, for which the growth inhibition was 34% (inactive).
